Compounds with a hit are over-represented: about 22% of the library has one in this group of screens.
LmPK inhibitor: LmPK (Leishmania mexicana) enzyme inhibition | Q27686 | purified LmPK, Kinase-Glo ATP luminescence, 1 h | Potency, µM (doses to about 57.5 µM), for inactives: at the top dose activity change, negative = inhibition, most hits filed as inhibitors | 290,000 tested, 0.37% active | AID 1721; also: potency is read from the fitted curve at half-maximal effect; % is scaled to controls: 0 for no effect and ±100 for the full control effect
Target sequence (Q27686 whole entry, looked up): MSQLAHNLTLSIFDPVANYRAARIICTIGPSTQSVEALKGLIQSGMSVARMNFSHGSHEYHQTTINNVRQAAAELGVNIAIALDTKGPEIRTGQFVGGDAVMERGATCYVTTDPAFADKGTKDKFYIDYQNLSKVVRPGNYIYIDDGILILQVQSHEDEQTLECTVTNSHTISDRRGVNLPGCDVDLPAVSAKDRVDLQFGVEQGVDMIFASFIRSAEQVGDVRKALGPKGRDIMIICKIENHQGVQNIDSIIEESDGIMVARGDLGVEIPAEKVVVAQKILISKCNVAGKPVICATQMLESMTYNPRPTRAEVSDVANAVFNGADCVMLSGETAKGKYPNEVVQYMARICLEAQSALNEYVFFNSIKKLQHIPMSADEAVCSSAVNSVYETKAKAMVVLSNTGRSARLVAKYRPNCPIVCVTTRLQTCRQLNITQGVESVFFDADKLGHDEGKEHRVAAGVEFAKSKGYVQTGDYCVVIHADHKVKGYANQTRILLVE
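qHTS format; LmPK 0.1 nM; substrates PEP 0.5 mM and ADP 0.1 mM. One-hour room-temperature incubation, then coupled luciferase luminescence; 0.5 nM enzyme wells mark activation.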
Shiga inhibitor: blocks Shiga toxin action in Vero cells; inhibition, % at 38.7 µM; Vero cells, Shiga toxin protein synthesis inhibition reporter; 290,000 tested, 9.2% active; AID 2315; in the data active = inhibition mostly above about 28%, no sharp cut-off; inactive = mostly below about 43%; also: 0% is about no effect
Pf growth 96h: P. falciparum growth inhibition at 96 hours | P. falciparum luciferase reporter growth, 96 h | Potency, µM (series often up to 28.7 µM), for inactives: at the highest dose activity change, negative = inhibition, actives largely listed as inhibitors | 320,000 tested, 6.9% active; also: potency is read from the fitted curve at half-maximal effect; % is scaled to controls: 0 for no effect and ±100 for the full control effect
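Parasite growth measured via integrated firefly luciferase reporter in P. falciparum. Infected erythrocytes at 2% hematocrit, 0.05% parasitemia final were treated 96 hours at 37 C under 5% CO2, and luminescence was read.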
CHX counter: affects cycloheximide protein synthesis inhibition readout, counter-screen; cell reporter, cycloheximide protein synthesis inhibition counterscreen; 300,000 tested, 12% active; AID 2314; max response, %; in the data active = max response mostly above about 13%, no sharp cut-off; inactive = mostly below about 14%; also: read at 38.3 µM for the half of the compounds with a filed dose; 0% is about no effect
Pf growth 48h: P. falciparum growth inhibition at 48 hours (one generation); P. falciparum luciferase growth in erythrocytes, 48 h; AID 504832; Potency, µM (series often up to 28.7 µM), inactives show top-dose activity change, negative = inhibition, most hits filed as inhibitors; 310,000 tested, 5.9% active; also: potency is read from the fitted curve at half-maximal effect; % is scaled to controls: 0 for no effect and ±100 for the full control effect
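Luciferase-expressing P. falciparum in infected erythrocytes (2% hematocrit, 0.1% parasitemia final) in RPMI 1640/0.5% Albumax were exposed to compound for 48 hours at 37 C, 5% CO2; growth read as luminescence.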
Starred values were filed as active, the others as inactive; ? = inconclusive; . = no result shown; [ ] = another dose, or the depositor's remark. Unless noted, calls follow the shape of the dose curve; as a rule, active = well fitted inhibition curve with a large enough effect; inconclusive = small, poorly fitted or top-dose-only effect, or another doubt; inactive = no such curve, though single readings can be large or run the other way.

SMILES	LmPK inhibitor	Shiga inhibitor	Pf growth 96h	CHX counter	Pf growth 48h
COc1ccccc1N(CCC#N)C(=O)CSc1nnc2ccccn12	.	.	-15%	.	2%
COc1cc(C)c(Cl)cc1S(=O)(=O)N1CCCC1	0%	-6	?	3	-3%
CCCC(=O)C1=C(O)C(C(=O)OC)C(C)(C)CC1=Nc1ccccc1 (configuration not stated)	-8%	-27	-4%	-5	4.1µM*
CN(CC(=O)Nc1ccccc1Cl)C1CCS(=O)(=O)C1 (configuration not stated)	.	.	4%	.	2%
CCOc1cc2c3c(c1)C1(C(=O)N3C(C)(C)C=C2C)C(C#N)=C(N)Oc2cc(O)ccc21 (configuration not stated)	-3%	-23	.	-3	4.7µM*
O=C(N1CCOCC1)N1CCC(n2nnc3cc(F)ccc32)CC1	1%	-9	10µM*	2	-14%
O=C(Nc1ccccn1)c1ccc(S(=O)(=O)c2ccc(Cl)cc2)cc1	1%	-5	36%	-2	?
CCN(CC)S(=O)(=O)c1ccc(N2CCOCC2)c(NC(=O)C23CC4CC(CC(Cl)(C4)C2)C3)c1	1%	-6	3.7µM*	1	8.3µM*
CN(Cc1ccccc1)c1nc2nonc2nc1N1CCCC(CN2CCCC2=O)C1 (configuration not stated)	-4%	12	?	-1	?
CCCCCC(=O)N1CCN(c2ccc(C(C)=O)cc2F)CC1	5%	-3	7.4µM*	6	8%
O=S(=O)(NCc1ccc(Cl)cc1)c1cccc2cccnc12	-4%	19	16%	9	7%
CCOc1cc(/C=N/O)ccc1OCC(=O)Nc1cccc(C)c1	-2%	41*	43%	31*	15%
COc1ccccc1C(=O)NCc1ccccc1	-1%	18	-11%	7	9%
O=C1NCCc2c1[nH]c1ccccc21	5%	1	76%	10	-5%
NC(=O)N[C@@H](Cc1c[nH]c2ccccc12)C(=O)OCC(=O)N1CCCCC1	2%	-4	68%	-2	12µM*
CC(=O)Nc1ccccc1OCc1cnc(Cl)s1	0%	7	-24%	1	0%
CC1C(=O)NN=C1C(=O)N/N=C\C(Br)=C\c1ccccc1 (configuration not stated)	-6%	53*	?	17*	121%
Oc1ccc(C(=C(Cl)Cl)c2ccc(O)cc2)cc1	6%	-7	2.3µM*	-1	2.9µM*
O=C(Nc1cccc(Cl)c1)ON=C1c2ccccc2-c2ccccc21	2%	41	141%	24	8%
Cc1cc(C(=O)CSc2n[nH]c(N)n2)c(C)n1-c1ccc2c(c1)OCO2	3%	38	12µM*	10*	-25%
CCCOc1ccc(N2C(=O)CC(N(O)c3ccccc3)C2=O)cc1 (configuration not stated)	-3%	113*	47%	20	51%
COc1ccc(/C=C2\Sc3ccc(C(=O)NC4CC4)cc3N(C)C2=O)cc1OC	-1%	-6	-1%	-4	?
Cc1ccc(OCCOc2cccc3ccc(C)nc23)c([N+](=O)[O-])c1	0%	51	?	13	?
Cc1ccc(-c2[nH]ncc2C(=O)c2ccccc2C)c(O)c1	4%	1	?	13	?
c1ccc(Nc2ccc(Nc3ccccc3)cc2)cc1	.	.	?	.	-15%
SMILES	LmPK inhibitor	Shiga inhibitor	Pf growth 96h	CHX counter	Pf growth 48h
CC(=O)Nc1ccccc1O	-2%	-1	10%	-3	4%
COc1cc(C(=O)N2CCC(NC(=O)C(Cc3ccc(C(C)C)cc3)NC(C)=O)CC2)cc(OC)c1OC (configuration not stated)	-4%	-18	10%	-7	?
Nc1n[nH]c2c1C1(CCCCC1)Cc1ccccc1-2	-3%	-7	?	6	-22%
Cc1ccc(C)c(C(=O)Cn2ncc(Cl)c(Cl)c2=O)c1	-6%	-20	.	15	?
CC(C)(C)n1ncc2c(=O)n(CC(=O)N3CCc4ccccc43)cnc21	1%	69*	?	12*	20%
COc1ccccc1N(Cc1ccccc1)S(=O)(=O)c1cccc(C(=O)Nc2ccccn2)c1	-5%	50*	9.3µM*	25*	10µM*
O=C(COc1ccccc1)Nc1cccc(-c2nc3cc4ccccc4cc3[nH]2)c1	-12%	79*	14%	70*	117%
CCOC(=O)C1CCCN(C(=O)CSc2ccc(NC(C)=O)cc2)C1 (configuration not stated)	-2%	2	?	-2	5%
CCCN1CCN(CC(=O)Nc2nncs2)CC1	2%	-4	0%	-2	5%
COc1ccc(C(=O)NCCS(=O)(=O)N2CCN(Cc3ccccc3)CC2)cc1	.	.	6%	.	8%
CC(C)Oc1ncnc2c1[nH]c1ccccc12	-6%	39*	?	30*	?
O=C(/C=C/c1ccccc1)Nc1cc(NC(=O)/C=C/c2ccccc2)cc(C(=O)O)c1	2%	-4	-4%	-3	61%
CCOc1ccccc1NC(=O)Cn1nnc(C(=O)NCc2ccc3c(c2)OCO3)c1N	9%	-6	16%	-4	?
CCN(CC)S(=O)(=O)c1ccc(C(=O)NC(=S)N(CCO)Cc2ccccc2)cc1	-1%	-3	-12%	-3	-21%
CCS(=O)(=O)N1Cc2ccccc2CC1C(=O)Nc1nnc(SCc2c(Cl)cccc2Cl)s1 (configuration not stated)	0%	-4	?	-1	?
COc1ccc(C)c2sc(N3CCCC3)nc12	-2%	-8	-1%	-2	5%
COc1cccc(OC)c1C(=O)NC(=S)Nc1ccc(S(=O)(=O)Nc2nccs2)cc1	6%	-4	11%	-3	13µM*
CCCCCn1c(=O)c(C(=O)Nc2ccccc2C)c(O)c2ccccc21	-1%	.	-24%	34*	65%
O=C(NCC1CCCO1)c1cc(-c2ccc(F)cc2)no1 (configuration not stated)	-7%	97*	?	45*	92%
O=c1c2ccccc2c(/C=N/c2ncn[nH]2)c(O)n1Cc1ccccc1	-4%	25	?	19	-15%
CNCCc1c(C)n[nH]c1C	-2%	-13	12µM*	-1	0%
CC(C)CN1CCN(Cc2c[nH]c3ccccc23)CC1CCO (configuration not stated)	7%	.	9.3µM*	-5	9%
COc1ccccc1C(=O)NC(C)c1cccc2ccccc12 (configuration not stated)	7%	19	-37%	-1	?
